Test results taken from PubChem BioAssay.
The source made the active and inactive calls.

Experiments:
Albumin (Bos taurus) = Albumin (Bos taurus) (UniProt P02769); assay: compounds binding labelled BSA control protein – biochemical, small-molecule microarray, Alexa647 label, 635/667 nm fluorescence, artefact control for SMM control protein annotation, profiling panel (AID 1118); settings: BSA-A647 binding, fluorescence 635 nm, higher = more signal;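 also: score merges 667 nm emission intensity and signal-to-noise per printed compound spot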
[1] = probe aXIP binding to arrayed compounds – biochemical, NeuroSMM set, 635/667 nm fluorescence, primary screen (AID 1119); settings: small-molecule microarray, higher = more signal, called active from +8 up or from −8 down;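 also: probe is the protein aXip251-270 applied at 1 µg/mL to compound-printed slides; binding of probe to printed compounds measured as 667 nm fluorescence plus signal to noise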
[2] = probe aNOTCH3 binding on compound microarray – biochemical, small-molecule microarray, 635/667 nm fluorescence, primary screen (AID 1120); settings: higher = more signal;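 also: probe is a biotin-tagged antibody raised against NOTCH3 rather than NOTCH3 protein; score merges spot fluorescence near 667 nm with spot signal to noise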
[3] = probe aNOTCH2 binding on compound microarray – biochemical, small-molecule microarray, 635/667 nm fluorescence, primary screen (AID 1121); settings: higher = more signal;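 also: score merges feature fluorescence read at 667 nm with its signal to noise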
[4] = molecular target: Carbonic anhydrase 2 (Homo sapiens) (UniProt P00918); assay: compounds binding carbonic anhydrase 2 – biochemical, small-molecule microarray, Alexa647-labelled CAII, profiling panel (AID 1122); settings: CAII-A647 binding fluorescence, higher = more signal
[5] = COS7 lysate on small-molecule microarray, probe aHis, 635 nm (AID 1123); settings: COS7 cell lysate, fluorescence, higher = more signal;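 also: z-score combines 667nm fluorescence intensity with signal-to-noise per printed compound spot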
[6] = probe aLAP1 signal on lysate-treated microarray – cell lysate, small-molecule microarray, COS7 lysate, primary screen (AID 1124); settings: probe aLAP1, fluorescence, higher = more signal;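 also: lysate comes from COS7 cells expressing LAP1 and is applied at 0.3 µg/mL; score merges spot fluorescence near 667 nm with signal-to-noise over triplicate slides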
Sam68 (KHDRBS1) = assay: compounds binding KHDRBS1 protein – biochemical, small-molecule microarray, 635 nm fluorescence, primary screen (AID 1125); settings: higher = more signal;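 also: score merges 667 nm channel intensity with signal to noise over triplicate slides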
[7] = tested on: Chordin-like protein 2 (CHRDL2); assay: compounds binding chordin-like 2 – biochemical, small-molecule microarray, 635 nm fluorescence, primary screen (AID 1126); settings: fluorescence 635 nm, higher = more signal;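 also: printed compound slides probed with Chrdl2 protein at 4 µg/mL for 1 h at 4 C; score merges 667 nm emission intensity with signal to noise over three replicate slides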
[8] = molecular target: Concanavalin-A (Canavalia ensiformis) (UniProt P02866); assay: compounds binding concanavalin A lectin – biochemical, small-molecule microarray, Alexa647 label, 635 nm, artefact control for SMM control protein annotation, primary screen (AID 1127); settings: ConA-A647 binding fluorescence, higher = more signal;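 also: z combines 667 nm emission intensity with signal-to-noise across three replicate slides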
[9] = compounds binding Alexa647 anti-His antibody – biochemical, small-molecule microarray, 635 nm fluorescence, artefact control for SMM control protein annotation, primary screen (AID 1128); settings: higher = more signal;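 also: score merges feature fluorescence with signal-to-noise for each printed compound spot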
[10] = tested on: Human papillomavirus type 1a E7 protein (residues 1-88); assay: HPV1a E7 small-molecule binders, primary screen, biochemical, small-molecule microarray, residues 1-88, 635 nm (AID 1129); settings: small-molecule microarray binding, fluorescence 635 nm; higher = more signal
[11] = molecular target: Focal adhesion kinase 1 (Homo sapiens) (UniProt Q05397); assay: PTK2 protein binding on printed compound slides – biochemical, small-molecule microarray, 635/667 nm fluorescence, BSA, DTT, primary screen (AID 1130); settings: 635 nm fluorescence, higher = more signal;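 also: composite of spot emission at 667 nm and signal to noise over triplicate slides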
[12] = tested on: Fibrinogen (Alexa647-labelled); assay: Alexa647-fibrinogen binding to printed small molecules – biochemical, small-molecule microarray, 635/667 nm fluorescence, artefact control for SMM control-protein annotation, profiling panel (AID 1131); settings: fibrinogen-A647 binding fluorescence, higher = more signal;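 also: z-score merges 667 nm fluorescence with per-spot signal-to-noise over triplicate slides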
[13] = molecular target: Follistatin (Homo sapiens) (UniProt P19883); assay: FST protein binding to printed compounds – biochemical, small-molecule microarray, 635/667 nm fluorescence, primary screen (AID 1132); settings: 635 nm fluorescence, higher = more signal
[14] = molecular target: Fibroblast growth factor 2 (Homo sapiens) (UniProt P09038); assay: basic fibroblast growth factor binding to printed compounds – biochemical, small-molecule microarray, 635/667 nm fluorescence, primary screen (AID 1133); settings: FGF2, fluorescence 635/667, higher = more signal
[15] = JC-1 mitochondrial potential readout, lung cancer cells – cell-based, A549, JC-1 fluorescence, basal, 24 h, 100 nL, profiling panel (AID 1138); settings: higher = more signal;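 also: A549 lung adenocarcinoma cells under basal conditions with no added stimulus; test concentration not given here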
Lefty1 = Lefty1 protein binding to printed compounds – biochemical, small-molecule microarray, 635/667 nm fluorescence, primary screen (AID 1139); settings: fluorescence 635/667, higher = more signal
[16] = tested on: wheat germ agglutinin (Triticum aestivum), Alexa647-labelled; assay: Alexa647-WGA lectin binding to printed small molecules – biochemical, small-molecule microarray, 635/667 nm fluorescence, artefact control for SMM control-protein annotation, profiling panel (AID 1140); settings: WGA-A647 binding, 635 nm fluorescence, higher = more signal;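 also: score merges 667 nm feature emission with signal to noise over triplicate slides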
[17] = molecular target: Luciferin 4-monooxygenase (Photinus pyralis) (UniProt P08659); assay: inhibition of purified Photinus pyralis luciferase – biochemical, luminescence, purified enzyme, 2006 set, primary screen (AID 1141); settings: purified firefly luciferase, SteadyGlo luminescence, 30 min; higher = more signal, called active from +8 up or from −8 down;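 also: cell-free assay with purified firefly luciferase at 100 ng per well in PBS; test concentration not given here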
Sequence of Luciferin 4-monooxygenase (Photinus pyralis) (P08659 whole entry, looked up): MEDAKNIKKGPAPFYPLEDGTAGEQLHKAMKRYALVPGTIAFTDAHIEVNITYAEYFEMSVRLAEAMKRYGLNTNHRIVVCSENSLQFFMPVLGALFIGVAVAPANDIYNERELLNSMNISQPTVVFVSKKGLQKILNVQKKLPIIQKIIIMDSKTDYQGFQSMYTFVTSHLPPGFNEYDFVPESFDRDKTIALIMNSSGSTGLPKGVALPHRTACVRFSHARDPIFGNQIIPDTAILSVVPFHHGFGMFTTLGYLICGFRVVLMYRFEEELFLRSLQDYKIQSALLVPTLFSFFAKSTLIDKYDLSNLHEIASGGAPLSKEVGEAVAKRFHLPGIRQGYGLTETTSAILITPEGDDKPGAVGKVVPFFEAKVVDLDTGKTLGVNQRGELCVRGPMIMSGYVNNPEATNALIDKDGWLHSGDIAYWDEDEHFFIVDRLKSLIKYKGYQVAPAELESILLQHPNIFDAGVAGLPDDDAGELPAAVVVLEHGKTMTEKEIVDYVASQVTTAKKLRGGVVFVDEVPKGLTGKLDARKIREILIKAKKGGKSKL

Sequence of Focal adhesion kinase 1 (Homo sapiens) (Q05397 whole entry, looked up): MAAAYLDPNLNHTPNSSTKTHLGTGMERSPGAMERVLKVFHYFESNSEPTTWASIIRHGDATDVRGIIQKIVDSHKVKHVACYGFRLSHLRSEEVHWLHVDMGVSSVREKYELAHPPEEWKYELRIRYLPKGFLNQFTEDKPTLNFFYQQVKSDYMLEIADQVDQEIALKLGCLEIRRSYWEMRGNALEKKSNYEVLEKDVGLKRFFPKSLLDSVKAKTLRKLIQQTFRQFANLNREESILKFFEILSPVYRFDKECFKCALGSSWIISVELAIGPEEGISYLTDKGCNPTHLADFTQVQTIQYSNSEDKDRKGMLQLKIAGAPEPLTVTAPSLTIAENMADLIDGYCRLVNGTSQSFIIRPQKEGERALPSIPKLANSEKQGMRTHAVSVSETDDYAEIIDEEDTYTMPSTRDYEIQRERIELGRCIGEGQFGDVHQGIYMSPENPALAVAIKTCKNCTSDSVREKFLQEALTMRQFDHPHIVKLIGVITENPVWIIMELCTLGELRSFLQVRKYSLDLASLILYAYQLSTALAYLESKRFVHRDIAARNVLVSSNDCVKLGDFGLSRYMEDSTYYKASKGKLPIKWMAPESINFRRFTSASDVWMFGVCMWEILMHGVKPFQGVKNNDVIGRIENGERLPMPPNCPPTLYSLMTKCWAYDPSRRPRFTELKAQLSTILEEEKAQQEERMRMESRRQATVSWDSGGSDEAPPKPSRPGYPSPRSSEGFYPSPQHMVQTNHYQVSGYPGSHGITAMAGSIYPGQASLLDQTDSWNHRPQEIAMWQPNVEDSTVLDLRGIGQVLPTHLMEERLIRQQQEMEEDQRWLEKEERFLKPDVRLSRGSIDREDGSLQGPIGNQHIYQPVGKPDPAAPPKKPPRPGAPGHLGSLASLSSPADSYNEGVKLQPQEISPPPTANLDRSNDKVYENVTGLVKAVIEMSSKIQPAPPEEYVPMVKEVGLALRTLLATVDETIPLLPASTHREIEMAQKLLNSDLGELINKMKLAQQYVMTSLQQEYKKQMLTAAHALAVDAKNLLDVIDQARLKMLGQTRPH
Sequence of Follistatin (Homo sapiens) (P19883 whole entry, looked up): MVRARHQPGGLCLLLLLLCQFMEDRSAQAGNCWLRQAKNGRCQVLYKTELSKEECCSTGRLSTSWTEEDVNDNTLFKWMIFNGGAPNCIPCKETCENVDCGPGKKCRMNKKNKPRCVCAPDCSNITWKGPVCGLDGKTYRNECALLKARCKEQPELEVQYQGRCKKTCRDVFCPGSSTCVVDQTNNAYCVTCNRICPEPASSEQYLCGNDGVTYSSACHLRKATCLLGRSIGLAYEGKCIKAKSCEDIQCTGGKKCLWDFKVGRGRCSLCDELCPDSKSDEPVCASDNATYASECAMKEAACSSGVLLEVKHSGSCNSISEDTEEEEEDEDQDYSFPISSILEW
Sequence of Albumin (Bos taurus) (P02769 whole entry, looked up): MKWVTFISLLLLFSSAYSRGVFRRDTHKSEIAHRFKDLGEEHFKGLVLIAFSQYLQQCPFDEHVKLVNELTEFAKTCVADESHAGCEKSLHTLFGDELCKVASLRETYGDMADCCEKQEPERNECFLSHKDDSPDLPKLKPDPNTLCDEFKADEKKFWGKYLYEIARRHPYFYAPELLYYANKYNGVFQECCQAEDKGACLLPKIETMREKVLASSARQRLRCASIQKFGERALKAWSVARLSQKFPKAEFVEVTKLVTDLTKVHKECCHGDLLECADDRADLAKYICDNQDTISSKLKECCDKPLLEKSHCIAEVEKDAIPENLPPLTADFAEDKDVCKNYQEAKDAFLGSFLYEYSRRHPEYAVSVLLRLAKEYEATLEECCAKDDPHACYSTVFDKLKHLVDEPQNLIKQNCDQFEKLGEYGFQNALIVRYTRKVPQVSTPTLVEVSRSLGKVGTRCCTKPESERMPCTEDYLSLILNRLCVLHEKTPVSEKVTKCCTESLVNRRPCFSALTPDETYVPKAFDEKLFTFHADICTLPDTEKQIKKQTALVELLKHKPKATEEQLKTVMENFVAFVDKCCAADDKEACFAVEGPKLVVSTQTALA
Sequence of Fibroblast growth factor 2 (Homo sapiens) (P09038 whole entry, looked up): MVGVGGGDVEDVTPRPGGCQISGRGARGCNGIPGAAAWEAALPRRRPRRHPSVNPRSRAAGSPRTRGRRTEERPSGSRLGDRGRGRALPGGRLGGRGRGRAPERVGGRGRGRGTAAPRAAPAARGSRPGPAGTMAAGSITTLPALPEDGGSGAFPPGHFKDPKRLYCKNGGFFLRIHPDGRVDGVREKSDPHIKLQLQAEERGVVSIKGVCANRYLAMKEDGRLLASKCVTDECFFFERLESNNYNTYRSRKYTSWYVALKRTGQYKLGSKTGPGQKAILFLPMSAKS
Sequence of Concanavalin-A (Canavalia ensiformis) (P02866 whole entry, looked up): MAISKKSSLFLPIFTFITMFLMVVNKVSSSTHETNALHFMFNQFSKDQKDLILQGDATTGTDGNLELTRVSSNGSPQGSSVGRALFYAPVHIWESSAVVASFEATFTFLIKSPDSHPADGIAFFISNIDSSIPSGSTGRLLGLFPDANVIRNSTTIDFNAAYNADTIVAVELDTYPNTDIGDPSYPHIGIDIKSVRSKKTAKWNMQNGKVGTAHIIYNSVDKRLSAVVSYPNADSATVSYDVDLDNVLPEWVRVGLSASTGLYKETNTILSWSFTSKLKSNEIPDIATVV

SMILES	composite z-score (Albumin (Bos taurus))	composite Z-score [1]	composite z-score [2]	composite z-score [3]	composite z-score [4]	composite z-score [5]	composite z-score [6]	composite z-score (Sam68 (KHDRBS1))	composite z-score [7]	composite z-score [8]	composite z-score [9]	composite z-score [10]	composite z-score [11]	composite z-score [12]	composite z-score [13]	composite z-score [14]	z-score [15]	composite z-score (Lefty1)	composite z-score [16]	z-score [17]
CN(C)CCCCNC(=O)[C@@H]1C[C@@H]2C(=O)N[C@@H](Cc3ccccc3)C(=O)N2[C@@H]1c1cccc(OCCO)c1	-0.0493	1.1 (inactive)	-0.239	-0.153	0.74	2.59	1.11	1.06	1.08	1.07	2.09	0.579	-0.0323	0.513	1.33	1.75	1.53	1.65	0.645	-2.68 (inactive)
CCOC(=O)C1=CC[C@@H](c2ccc(OCc3ccccc3)c(OC)c2)N(S(=O)(=O)c2ccc(C)cc2)[C@H]1c1ccc(SC)cc1	0.783	0.207 (inactive)	0.386	0.202	0.625	2.53	0.157	1.31	0.525	0.806	1.44	1.24	0.398	0.715	0.761	0.159	-0.219	0.542	0.71	0.107 (inactive)
C=C(C)[C@@H]1CC=C(C(O)C2C=CC3C(=O)N(c4ccccc4)C(=O)C3N2Nc2ccccc2F)CC1 (stereo not given in full)	0.956	0.117 (inactive)	0.466	-0.0467	0.747	3.08	-0.102	1.34	0.0095	1.13	0.282	1.27	1.12	0.987	1.11	0.0538	-0.568	0.531	1.27	-0.809 (inactive)
NCCCCCCNC(=O)[C@@H]1C[C@@H]2C(=O)N[C@@H](CCCCN)C(=O)N2[C@@H]1c1cccc(OCCO)c1	-0.907	2.87 (inactive)	0.645	0.163	0.584	-0.191	0.767	1.2	1.05	0.718	1.24	1.12	1.21	-0.0787	0.877	0.485	0.81	1.4	0.641	0.507 (inactive)
COc1cc2c(cc1O)C(C)N(Cc1ccc([N+](=O)[O-])o1)CC2 (stereo not given)	0.831	0.0948 (inactive)	0.348	0.0746	0.512	0.68	1.57	1.33	-0.622	1.17	1.63	1.1	0.243	0.824	0.542	0.18	0.275	0.18	0.918	-0.0107 (inactive)
COc1ccc(-c2nc(-c3ccccc3)c3c(c2C)CO[Si]3(C(C)C)C(C)C)cn1	-0.475	0.428 (inactive)	-0.126	-0.0921	0.0924	0.583	-0.209	0.152	0.151	-0.209	-0.479	0.081	0.268	-0.579	0.16	0.639	-0.0772	0.402	0.0463	0.431 (inactive)
C=C(/C(=C/C[C@H](OC(C)=O)c1ccccc1OCCO)c1cc(C(=O)OC)ccc1OC)C(C)C	0.469	-0.0127 (inactive)	-0.0782	-0.173	0.491	1.26	-0.0654	0.527	-0.152	0.548	2.68	0.278	-0.164	0.0823	0.494	0.428	-0.139	0.501	0.151	-0.475 (inactive)
COc1ccc(CCNC(=O)[C@@]2(Sc3ccc(C)cc3)CC(=O)N(C3Cc4ccccc4C3)[C@@H]2c2ccc(CO)cc2)cc1	0.575	-0.413 (inactive)	0.0522	0.0407	0.274	1.23	0.661	1.3	1.5	1.14	1.27	1.21	1.54	0.434	1.65	2.16	0.927	1.44	0.437	0.529 (inactive)
CCCCCCc1nc(C2CC2)cc2c1[Si](C(C)C)(C(C)C)O[C@H]2c1ccccc1	-0.948	-0.228 (inactive)	-0.0647	-0.126	-0.324	-0.724	0.649	-0.698	0.21	0.327	-0.523	-0.873	0.0181	-0.675	0.0915	0.248	-0.911	1.05	-0.127	0.747 (inactive)
CC(C)C(CO)N1C(=O)[C@@H]2C3C(=O)OCCC/C=C\[C@H]3OC23C=CCN(C(C)(C)C)C(=O)[C@@H]13 (stereo not given in full)	-0.632	-0.115 (inactive)	-0.304	-0.156	0.815	-0.12	-0.281	-0.142	-0.438	-1.47	-0.539	-0.768	-0.147	-2.19	-0.895	-0.363	-0.0938	-0.404	-1.04	-0.197 (inactive)
